# Test results from PubChem BioAssay AID1159580 (chemical genetic matrix, 2015).
# Screen size: about 5,500 compounds; about 2,000 (36%) were called active. Not shown: some 18% with an inconclusive outcome. The list shows a part of the results. Unmarked numbers belong to inactive results. Cut-off read from the data, not from the text of the source: active = normalized growth mostly below about 0.91 (no sharp cut-off); inconclusive = no clear call, values can overlap the other calls; inactive = mostly above about 0.92.
# Assay: chemical genetic growth profiling, strain panel (AID 1159580);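 note: tested at 20 µM; growth read once vehicle control cultures reached saturation at 30 °C; 1 = growth at the plate median or of vehicle wells; lower values mean less growth of the strain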
# Settings: growth OD
# [1] = S. cerevisiae deletion strains, locus YHR030C, strain SLT2, active compounds read low
# [2] = S. cerevisiae deletion strains, locus YAL013W, strain DEP1, active compounds read low
# [3] = S. cerevisiae deletion strains, locus YBR229C, strain ROT2, active compounds read low
# [4] = S. cerevisiae deletion strains, locus YCL061C, strain MRC1, active compounds read low
# [5] = S. cerevisiae deletion strains, locus YDL101C, strain DUN1, active compounds read low
# [6] = S. cerevisiae deletion strains, locus YDR150W, strain NUM1, active compounds read low
# [7] = S. cerevisiae deletion strains, locus YEL061C, strain CIN8, active compounds read low
# [8] = S. cerevisiae deletion strains, locus YGR078C, strain PAC10, active compounds read low
# [9] = S. cerevisiae deletion strains, locus YHR087W, strain rtc3, active compounds read low
# [10] = S. cerevisiae deletion strains, locus YJR043C, strain POL32, active compounds read low
# [11] = S. cerevisiae deletion strains, locus YJR075W, strain HOC1, active compounds read low
# [12] = S. cerevisiae deletion strains, locus YKL190W, strain CNB1, active compounds read low
# [13] = S. cerevisiae deletion strains, locus YLR039C, strain RIC1, active compounds read low
# [14] = S. cerevisiae deletion strains, locus YLR058C, strain SHM2 (second series), active compounds read low
# [15] = S. cerevisiae deletion strains, locus YLR085C, strain ARP6, active compounds read low
# [16] = S. cerevisiae deletion strains, locus YLR262C, strain YPT6, active compounds read low
# [17] = S. cerevisiae deletion strains, locus YML094W, strain GIM5, active compounds read low
# [18] = S. cerevisiae deletion strains, locus YMR219W, strain ESC1, active compounds read low
# [19] = S. cerevisiae deletion strains, locus YMR263W, strain SAP30, active compounds read low
# [20] = S. cerevisiae deletion strains, locus YMR307W, strain GAS1, active compounds read low
# [21] = S. cerevisiae deletion strains, locus YNL153C, strain GIM3, active compounds read low
# [22] = S. cerevisiae deletion strains, locus YNL298W, strain CLA4 (second series), active compounds read low
# [23] = S. cerevisiae deletion strains, locus YNL322C, strain KRE1, active compounds read low
# [24] = S. cerevisiae deletion strains, locus YNR030W, strain Alg12, active compounds read low
# [25] = S. cerevisiae deletion strains, locus YPL055C, strain LGE1, active compounds read low
# [26] = S. cerevisiae deletion strains, locus YPL241C, strain CIN2, active compounds read low
# [27] = S. cerevisiae deletion strains, locus YPR135W, strain CTF4, active compounds read low
# [28] = S. cerevisiae deletion strains, locus YAL040C, strain CLN3, active compounds read low
# [29] = S. cerevisiae deletion strains, locus YCL061C, strain MRC1 (second series), active compounds read low
# [30] = S. cerevisiae deletion strains, locus YDR363W, strain ESC2, active compounds read low
# [31] = S. cerevisiae deletion strains, locus YER002W, strain NOP16, active compounds read low
# [32] = S. cerevisiae deletion strains, locus YNL128W, strain TEP1, active compounds read low
# [33] = S. cerevisiae deletion strains, locus YNL175C, strain NOP13, active compounds read low
# [34] = S. cerevisiae deletion strains, locus YNL197C, strain WHI3, active compounds read low
# [35] = S. cerevisiae deletion strains, locus YNL224C, strain SQS1, active compounds read low
# [36] = S. cerevisiae deletion strains, locus YOR083W, strain WHI5 (second series), active compounds read low
smiles,measurement,setting,value
c1cncc(C2=NCCC2)c1,normalized growth,[1],1.02
same,normalized growth,"S. cerevisiae deletion strains, locus YHR079C, strain IRE1, active compounds read low",1.01
same,normalized growth,"S. cerevisiae deletion strains, locus YJL095W, strain BCK1, active compounds read low",1.02
same,normalized growth,"S. cerevisiae deletion strains, locus YJR066W, strain TOR1, active compounds read low",0.938
same,normalized growth,"S. cerevisiae deletion strains, locus YLR113W, strain HOG1, active compounds read low",0.905
same,normalized growth,"S. cerevisiae deletion strains, locus YNL183C, strain NPR1, active compounds read low",0.952
same,normalized growth,"S. cerevisiae deletion strains, locus YOR231W, strain MKK1, active compounds read low",1.01
same,normalized growth,"S. cerevisiae deletion strains, locus YPL256C, strain CLN2, active compounds read low",0.99
c1ccc(-c2ccc(-c3csc(-c4cccnc4)n3)cc2)cc1,normalized growth,[2],1.01
same,normalized growth,[3],1.02
same,normalized growth,[4],0.951
same,normalized growth,[5],0.972
same,normalized growth,[6],1
same,normalized growth,[7],1.01
same,normalized growth,[8],0.997
same,normalized growth,[1],1.04
same,normalized growth,[9],1.01
same,normalized growth,"S. cerevisiae deletion strains, locus YJL187C, strain SWE1, active compounds read low",0.979
same,normalized growth,[10],0.975
same,normalized growth,[11],1.03
same,normalized growth,[12],1.02
same,normalized growth,[13],1.01
same,normalized growth,[14],1.02
same,normalized growth,[15],0.991
same,normalized growth,[16],1.09
same,normalized growth,[17],1
same,normalized growth,[18],1.02
same,normalized growth,[19],0.992
same,normalized growth,[20],0.896
same,normalized growth,[21],0.956
same,normalized growth,[22],1.04
same,normalized growth,[23],1.03
same,normalized growth,[24],1.01
same,normalized growth,"S. cerevisiae deletion strains, locus YOL006C, strain TOP1, active compounds read low",1.08
same,normalized growth,[25],0.944
same,normalized growth,[26],0.979
same,normalized growth,[27],1.08
c1ccc(-c2csc(-c3cccnc3)n2)cc1,normalized growth,[2],0.872 (active)
same,normalized growth,[3],0.886 (active)
same,normalized growth,[4],0.853 (active)
same,normalized growth,[5],0.912
same,normalized growth,"S. cerevisiae deletion strains, locus YDL134C, strain PPH21, active compounds read low",0.954
same,normalized growth,[6],0.946
same,normalized growth,[7],0.793 (active)
same,normalized growth,[8],0.9 (active)
same,normalized growth,[1],0.132 (active)
same,normalized growth,[9],0.938
same,normalized growth,[10],0.935
same,normalized growth,[11],0.855 (active)
same,normalized growth,[12],0.853 (active)
same,normalized growth,[13],0.557 (active)
same,normalized growth,[14],0.908 (active)
same,normalized growth,[15],0.275 (active)
same,normalized growth,[16],0.432 (active)
same,normalized growth,[17],0.772 (active)
same,normalized growth,[18],0.892 (active)
same,normalized growth,[19],0.873 (active)
same,normalized growth,[21],0.887 (active)
same,normalized growth,[22],0.74 (active)
same,normalized growth,[23],0.94 (active)
same,normalized growth,[24],0.857 (active)
same,normalized growth,[25],0.717 (active)
same,normalized growth,[26],0.855 (active)
same,normalized growth,[27],0.377 (active)
same,normalized growth,"S. cerevisiae strains, strain wild type, active compounds read low",0.949
CNc1ccc2oc(C[C@H]3O[C@@]4(CC[C@H]3C)O[C@H]([C@H](C)C(=O)c3ccc[nH]3)[C@H](C)C[C@H]4C)nc2c1C(=O)O,normalized growth,[2],0.976
same,normalized growth,[28],0.929
same,normalized growth,[29],0.951
same,normalized growth,[30],0.928
same,normalized growth,[31],0.997
same,normalized growth,[32],0.98
same,normalized growth,[33],0.907 (active)
same,normalized growth,[34],0.853 (active)
same,normalized growth,[35],0.924
same,normalized growth,[36],0.906
CCCCCC(O)c1cccc(OCc2ccc3ccccc3n2)c1 (stereo unspecified),normalized growth,[2],0.958
same,normalized growth,[28],0.958
same,normalized growth,[29],0.984
same,normalized growth,[6],1
same,normalized growth,[30],0.976
same,normalized growth,[31],1.01
same,normalized growth,[8],0.982
same,normalized growth,"S. cerevisiae deletion strains, locus YGR229C, strain SMI1, active compounds read low",0.942
same,normalized growth,[20],0.996
same,normalized growth,[32],1
same,normalized growth,[33],0.995
same,normalized growth,[34],0.995
same,normalized growth,[35],0.99
same,normalized growth,[23],0.972
same,normalized growth,[36],0.873
same,normalized growth,[25],0.973
